One experiment concerns the target Albumin (Bos taurus) (UniProt P02769). Briefly: compounds binding labelled BSA control protein – biochemical, small-molecule microarray, Alexa647 label, 635/667 nm fluorescence, artefact control for SMM control protein annotation, profiling panel (AID 1118).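 Also: score merges 667 nm emission intensity and signal-to-noise per printed compound spot.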 The conditions noted are these: BSA-A647 binding, fluorescence 635 nm, higher = more signal.
Experiment [1] in a line: probe aXIP binding to arrayed compounds – biochemical, NeuroSMM set, 635/667 nm fluorescence, primary screen (AID 1119).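 Also: probe is the protein aXip251-270 applied at 1 µg/mL to compound-printed slides; binding of probe to printed compounds measured as 667 nm fluorescence plus signal to noise.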 The conditions noted are these: small-molecule microarray, higher = more signal, called active from +8 up or from −8 down.
A short description of experiment [2]: probe aNOTCH3 binding on compound microarray – biochemical, small-molecule microarray, 635/667 nm fluorescence, primary screen (AID 1120).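 Also: probe is a biotin-tagged antibody raised against NOTCH3 rather than NOTCH3 protein; score merges spot fluorescence near 667 nm with spot signal to noise.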 Particulars: higher = more signal.
The nature of experiment [3]: probe aNOTCH2 binding on compound microarray – biochemical, small-molecule microarray, 635/667 nm fluorescence, primary screen (AID 1121).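 Also: score merges feature fluorescence read at 667 nm with its signal to noise.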 The conditions noted are these: higher = more signal.
The target in experiment [4] is Carbonic anhydrase 2 (Homo sapiens) (UniProt P00918). Briefly: compounds binding carbonic anhydrase 2 – biochemical, small-molecule microarray, Alexa647-labelled CAII, profiling panel (AID 1122). The conditions noted are these: CAII-A647 binding fluorescence, higher = more signal.
A short description of experiment [5]: COS7 lysate on small-molecule microarray, probe aHis, 635 nm (AID 1123).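 Also: z-score combines 667nm fluorescence intensity with signal-to-noise per printed compound spot.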 Particulars: COS7 cell lysate, fluorescence, higher = more signal.
A short description of experiment [6]: probe aLAP1 signal on lysate-treated microarray – cell lysate, small-molecule microarray, COS7 lysate, primary screen (AID 1124).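 Also: lysate comes from COS7 cells expressing LAP1 and is applied at 0.3 µg/mL; score merges spot fluorescence near 667 nm with signal-to-noise over triplicate slides.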 The conditions noted are these: probe aLAP1, fluorescence, higher = more signal.
For a further experiment, the system named is Sam68 (KHDRBS1). Briefly: compounds binding KHDRBS1 protein – biochemical, small-molecule microarray, 635 nm fluorescence, primary screen (AID 1125).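 Also: score merges 667 nm channel intensity with signal to noise over triplicate slides.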 The conditions noted are these: higher = more signal.
Experiment [7] concerns Chordin-like protein 2 (CHRDL2). Briefly: compounds binding chordin-like 2 – biochemical, small-molecule microarray, 635 nm fluorescence, primary screen (AID 1126).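 Also: printed compound slides probed with Chrdl2 protein at 4 µg/mL for 1 h at 4 C; score merges 667 nm emission intensity with signal to noise over three replicate slides.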 Particulars: fluorescence 635 nm, higher = more signal.
In experiment [8] the target is Concanavalin-A (Canavalia ensiformis) (UniProt P02866). Put plainly: compounds binding concanavalin A lectin – biochemical, small-molecule microarray, Alexa647 label, 635 nm, artefact control for SMM control protein annotation, primary screen (AID 1127).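 Also: z combines 667 nm emission intensity with signal-to-noise across three replicate slides.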 The conditions noted are these: ConA-A647 binding fluorescence, higher = more signal.
Chain of Concanavalin-A (Canavalia ensiformis) (P02866 whole entry, looked up): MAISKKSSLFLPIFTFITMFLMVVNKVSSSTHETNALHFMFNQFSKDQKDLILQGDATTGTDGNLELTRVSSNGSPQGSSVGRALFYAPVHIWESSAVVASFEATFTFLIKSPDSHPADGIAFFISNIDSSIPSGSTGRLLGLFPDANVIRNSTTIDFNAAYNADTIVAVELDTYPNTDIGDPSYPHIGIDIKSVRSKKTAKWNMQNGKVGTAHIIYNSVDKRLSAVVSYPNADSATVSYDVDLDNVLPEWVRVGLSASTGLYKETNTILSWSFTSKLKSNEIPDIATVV
Experiment [9] can be described thus: compounds binding Alexa647 anti-His antibody – biochemical, small-molecule microarray, 635 nm fluorescence, artefact control for SMM control protein annotation, primary screen (AID 1128).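 Also: score merges feature fluorescence with signal-to-noise for each printed compound spot.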 The conditions noted are these: higher = more signal.
For experiment [10], the system named is Human papillomavirus type 1a E7 protein (residues 1-88). Put plainly: HPV1a E7 small-molecule binders, primary screen, biochemical, small-molecule microarray, residues 1-88, 635 nm (AID 1129). Particulars: small-molecule microarray binding, fluorescence 635 nm; higher = more signal.
The target in experiment [11] is Focal adhesion kinase 1 (Homo sapiens) (UniProt Q05397). Briefly: PTK2 protein binding on printed compound slides – biochemical, small-molecule microarray, 635/667 nm fluorescence, BSA, DTT, primary screen (AID 1130).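 Also: composite of spot emission at 667 nm and signal to noise over triplicate slides.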 The conditions noted are these: 635 nm fluorescence, higher = more signal.
Chain of Focal adhesion kinase 1 (Homo sapiens) (Q05397 whole entry, looked up): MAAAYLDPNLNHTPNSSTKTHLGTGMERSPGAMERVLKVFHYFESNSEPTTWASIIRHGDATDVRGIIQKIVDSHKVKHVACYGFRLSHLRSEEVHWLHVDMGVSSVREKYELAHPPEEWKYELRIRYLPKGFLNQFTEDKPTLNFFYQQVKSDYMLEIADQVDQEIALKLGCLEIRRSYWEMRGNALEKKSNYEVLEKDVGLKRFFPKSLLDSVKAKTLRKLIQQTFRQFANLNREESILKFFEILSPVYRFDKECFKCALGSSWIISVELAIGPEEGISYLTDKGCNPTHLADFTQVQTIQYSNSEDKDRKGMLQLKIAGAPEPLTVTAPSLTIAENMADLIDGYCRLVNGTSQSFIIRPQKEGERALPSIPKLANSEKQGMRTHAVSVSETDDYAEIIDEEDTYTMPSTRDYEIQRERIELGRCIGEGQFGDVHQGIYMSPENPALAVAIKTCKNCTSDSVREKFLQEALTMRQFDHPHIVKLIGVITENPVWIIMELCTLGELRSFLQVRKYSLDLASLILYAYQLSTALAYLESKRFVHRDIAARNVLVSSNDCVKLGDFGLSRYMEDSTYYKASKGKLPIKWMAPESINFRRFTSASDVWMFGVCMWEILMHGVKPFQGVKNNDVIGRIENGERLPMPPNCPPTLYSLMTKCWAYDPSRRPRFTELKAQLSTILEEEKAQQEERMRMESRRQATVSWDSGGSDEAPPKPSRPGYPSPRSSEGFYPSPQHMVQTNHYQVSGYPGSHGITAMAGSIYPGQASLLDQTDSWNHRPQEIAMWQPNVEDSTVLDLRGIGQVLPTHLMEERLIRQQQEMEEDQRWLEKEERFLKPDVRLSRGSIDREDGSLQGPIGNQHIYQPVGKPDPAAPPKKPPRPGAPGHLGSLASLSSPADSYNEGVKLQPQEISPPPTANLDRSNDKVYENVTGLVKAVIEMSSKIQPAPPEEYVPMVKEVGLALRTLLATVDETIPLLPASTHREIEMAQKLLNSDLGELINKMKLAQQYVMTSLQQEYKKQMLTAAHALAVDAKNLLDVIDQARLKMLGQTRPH
Experiment [12] deals with Fibrinogen (Alexa647-labelled). Put plainly: Alexa647-fibrinogen binding to printed small molecules – biochemical, small-molecule microarray, 635/667 nm fluorescence, artefact control for SMM control-protein annotation, profiling panel (AID 1131).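 Also: z-score merges 667 nm fluorescence with per-spot signal-to-noise over triplicate slides.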 Particulars: fibrinogen-A647 binding fluorescence, higher = more signal.
For experiment [13], the target named is Follistatin (Homo sapiens) (UniProt P19883). Briefly: FST protein binding to printed compounds – biochemical, small-molecule microarray, 635/667 nm fluorescence, primary screen (AID 1132). The conditions noted are these: 635 nm fluorescence, higher = more signal.
Chain of Follistatin (Homo sapiens) (P19883 whole entry, looked up): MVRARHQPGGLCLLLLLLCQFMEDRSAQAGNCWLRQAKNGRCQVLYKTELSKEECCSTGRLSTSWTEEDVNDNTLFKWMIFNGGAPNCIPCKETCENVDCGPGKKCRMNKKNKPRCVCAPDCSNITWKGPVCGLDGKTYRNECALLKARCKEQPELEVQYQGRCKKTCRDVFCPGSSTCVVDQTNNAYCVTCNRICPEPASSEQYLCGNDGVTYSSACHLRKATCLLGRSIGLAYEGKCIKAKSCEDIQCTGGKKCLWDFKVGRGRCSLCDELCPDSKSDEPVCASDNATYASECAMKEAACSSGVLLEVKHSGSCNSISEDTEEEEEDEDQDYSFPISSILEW
Experiment [14] addresses Fibroblast growth factor 2 (Homo sapiens) (UniProt P09038). Briefly: basic fibroblast growth factor binding to printed compounds – biochemical, small-molecule microarray, 635/667 nm fluorescence, primary screen (AID 1133). Particulars: FGF2, fluorescence 635/667, higher = more signal.
A short description of experiment [15]: JC-1 mitochondrial potential readout, lung cancer cells – cell-based, A549, JC-1 fluorescence, basal, 24 h, 100 nL, profiling panel (AID 1138).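 Also: A549 lung adenocarcinoma cells under basal conditions with no added stimulus; test concentration not given here.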 Particulars: higher = more signal.
Another experiment deals with Lefty1. Briefly: Lefty1 protein binding to printed compounds – biochemical, small-molecule microarray, 635/667 nm fluorescence, primary screen (AID 1139). Particulars: fluorescence 635/667, higher = more signal.
Experiment [16] relates to wheat germ agglutinin (Triticum aestivum), Alexa647-labelled. Briefly: Alexa647-WGA lectin binding to printed small molecules – biochemical, small-molecule microarray, 635/667 nm fluorescence, artefact control for SMM control-protein annotation, profiling panel (AID 1140).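 Also: score merges 667 nm feature emission with signal to noise over triplicate slides.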 The conditions noted are these: WGA-A647 binding, 635 nm fluorescence, higher = more signal.
In experiment [17] the target is Luciferin 4-monooxygenase (Photinus pyralis) (UniProt P08659). Put plainly: inhibition of purified Photinus pyralis luciferase – biochemical, luminescence, purified enzyme, 2006 set, primary screen (AID 1141).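 Also: cell-free assay with purified firefly luciferase at 100 ng per well in PBS; test concentration not given here.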 Particulars: purified firefly luciferase, SteadyGlo luminescence, 30 min; higher = more signal, called active from +8 up or from −8 down.
Chain of Luciferin 4-monooxygenase (Photinus pyralis) (P08659 whole entry, looked up): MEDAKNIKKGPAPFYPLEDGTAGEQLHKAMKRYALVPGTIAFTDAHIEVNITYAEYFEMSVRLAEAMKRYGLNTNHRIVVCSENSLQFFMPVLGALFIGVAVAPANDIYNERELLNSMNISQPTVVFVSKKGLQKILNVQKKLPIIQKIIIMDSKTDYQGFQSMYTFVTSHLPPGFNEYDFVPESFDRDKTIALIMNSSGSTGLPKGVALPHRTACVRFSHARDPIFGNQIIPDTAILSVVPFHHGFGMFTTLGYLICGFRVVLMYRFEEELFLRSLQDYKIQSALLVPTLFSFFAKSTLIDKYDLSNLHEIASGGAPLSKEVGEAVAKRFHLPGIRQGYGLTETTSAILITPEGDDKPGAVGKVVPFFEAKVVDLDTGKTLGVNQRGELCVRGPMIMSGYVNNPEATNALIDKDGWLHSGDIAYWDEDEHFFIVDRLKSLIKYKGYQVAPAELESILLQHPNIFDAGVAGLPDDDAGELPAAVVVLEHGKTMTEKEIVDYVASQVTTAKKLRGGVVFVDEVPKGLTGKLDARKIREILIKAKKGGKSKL

Active and inactive are the calls of the source.

Chain of Fibroblast growth factor 2 (Homo sapiens) (P09038 whole entry, looked up): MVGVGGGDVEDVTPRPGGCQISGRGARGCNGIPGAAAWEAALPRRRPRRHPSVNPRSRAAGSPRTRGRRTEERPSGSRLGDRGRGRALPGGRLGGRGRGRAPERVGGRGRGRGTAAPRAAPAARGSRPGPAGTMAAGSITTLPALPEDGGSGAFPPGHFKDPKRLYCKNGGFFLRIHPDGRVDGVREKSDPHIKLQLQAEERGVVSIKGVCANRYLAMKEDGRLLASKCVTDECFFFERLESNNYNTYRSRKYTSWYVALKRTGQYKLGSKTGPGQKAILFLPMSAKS
Chain of Albumin (Bos taurus) (P02769 whole entry, looked up): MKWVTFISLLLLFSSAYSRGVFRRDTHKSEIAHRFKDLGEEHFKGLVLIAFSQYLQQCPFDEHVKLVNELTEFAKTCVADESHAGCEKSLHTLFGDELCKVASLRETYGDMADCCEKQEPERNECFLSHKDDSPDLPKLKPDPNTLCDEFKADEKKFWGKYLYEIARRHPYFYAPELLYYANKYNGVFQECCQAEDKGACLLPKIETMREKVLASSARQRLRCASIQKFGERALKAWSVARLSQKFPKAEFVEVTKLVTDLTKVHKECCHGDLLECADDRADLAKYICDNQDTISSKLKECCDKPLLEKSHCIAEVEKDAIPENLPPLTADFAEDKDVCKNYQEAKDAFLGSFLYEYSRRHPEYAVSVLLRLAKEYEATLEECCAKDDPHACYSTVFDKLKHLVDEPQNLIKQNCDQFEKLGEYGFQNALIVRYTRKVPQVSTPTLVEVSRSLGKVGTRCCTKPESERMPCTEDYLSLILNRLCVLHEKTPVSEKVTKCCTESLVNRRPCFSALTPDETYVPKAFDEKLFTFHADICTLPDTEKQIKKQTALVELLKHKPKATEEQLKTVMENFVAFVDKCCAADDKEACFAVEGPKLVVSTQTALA

`COCC(=C=CC[C@H](O)c1ccccc1OCCO)C[C@H](O)COCc1ccccc1`: the composite z-score in the experiment with Albumin (Bos taurus) is 0.816; in experiment [2], 0.304; in [3], -0.148; in experiment [4] it was 0.505; in experiment [5], 2.08; in [6] it was 1.81. Further, the composite z-score in the experiment on Sam68 (KHDRBS1) was found to be 1.14; in [7] it was 0.0973; in [8], 0.245; in experiment [9], 2.34; in [10], 1.19; in experiment [11] it was 0.516. The composite z-score in experiment [12] was determined as 0.272; in experiment [13], 0.792; in [14] it was 0.659; with Lefty1 it was 0.632; in [16], 0.0903. The composite Z-score in experiment [1] is 0.0117 (inactive). Further, the figures for the z-score in experiment [15] and in [17] were 1.26 and -1.06 (inactive), respectively.
In the case of `O=C1C2C=CC(C(O)c3ccc([N+](=O)[O-])cc3)N(Nc3ccccc3F)C2C(=O)N1c1ccccc1` (stereo not given), the composite z-score in the experiment with Albumin (Bos taurus) was 1.04; in experiment [2] it was -0.124; in [3], 0.0323; in experiment [4], 0.703; in experiment [5], -0.309; in experiment [6], 1.06. Further, the composite z-score was 0.808 in the experiment with Sam68 (KHDRBS1); -0.445 in experiment [7]; 0.886 in experiment [8]; 1.68 in experiment [9]; 1.19 in experiment [10]; -0.119 in [11]. Also, the composite z-score in [12] is 0.717; in experiment [13], 0.232; in [14], -0.218; in the experiment with Lefty1, -0.46; in experiment [16] it was 1.36. Also, the composite Z-score in experiment [1] is 0.0431 (inactive). Also, the figures for the z-score in [15] and in experiment [17] were -0.675 and 0.739 (inactive), respectively.
On to `O=C1C[C@]2(c3ccc([N+](=O)[O-])cc3)C(=O)N(C3CC3)c3cc(CO)ccc3[C@H]2N1C1CCCCC1`, for which the composite z-score was -0.806 with Albumin (Bos taurus); -0.103 in experiment [2]; -0.172 in [3]; -0.0953 in experiment [4]; 0.792 in experiment [5]; 0.835 in experiment [6]. The composite z-score is 0.0418 in the experiment on Sam68 (KHDRBS1); -0.308 in experiment [7]; 0.55 in [8]; -0.268 in experiment [9]; -0.115 in experiment [10]; 0.0202 in [11]. Further, the composite z-score in experiment [12] is -0.408; in experiment [13] it was -0.0193; in experiment [14], 0.173; with Lefty1, -0.0446; in [16] it was 0.0523. Besides, the composite Z-score in experiment [1] is 0.127 (inactive). Further, the z-score was -0.22 in experiment [15] and 0.277 (inactive) in [17].
In the case of `COCCOC(=O)N1C(=O)[C@@]2(c3ccccc31)[C@H](c1ccc(O)cc1)N1[C@H](c3ccccc3)[C@H](c3ccccc3)OC(=O)[C@H]1[C@@H]2C(=O)N1CCCCCCC1`, the composite z-score in the experiment with Albumin (Bos taurus) was 0.46; in [2] it was 1.98; in [3], 0.851; in experiment [4], 0.863; in experiment [5], 3.62; in experiment [6], 1.18. In addition, the composite z-score in the experiment with Sam68 (KHDRBS1) stood at 1.3; in [7], 1.58; in experiment [8] it was 1.14; in [9], 2.71; in experiment [10], 1.21; in experiment [11], 0.791. For the same molecule, the composite z-score was 0.941 in experiment [12]; 1.46 in [13]; 1.74 in experiment [14]; 1.72 with Lefty1; 1.43 in experiment [16]. For the same molecule, the composite Z-score in experiment [1] was 4.53 (inactive). In addition, the z-score in experiment [15] is -1.16; in experiment [17], 0.171 (inactive).
Consider `CCCCN1CC=CC23O[C@@H]4/C=C\CCCOC(=O)C4[C@H]2C(=O)N(C(CO)C(C)C)[C@@H]3C1=O` (stereo not given in full), for which the composite z-score with Albumin (Bos taurus) was -0.745; in [2], -0.0339; in experiment [3] it was -0.0504; in experiment [4], 0.781; in experiment [5], 0.0745; in experiment [6], -0.158. The composite z-score is 0.239 with Sam68 (KHDRBS1); -0.0768 in experiment [7]; -0.592 in [8]; 0.0807 in experiment [9]; -0.654 in [10]; -0.192 in experiment [11]. Besides, the composite z-score in experiment [12] is -0.458; in experiment [13] it was 0.0549; in [14], 0.0877; in the experiment on Lefty1, 0.249; in experiment [16], -0.0096. In addition, in [1], the composite Z-score was -0.108 (inactive). For the same molecule, the z-score was -0.455 in experiment [15] and -0.0573 (inactive) in experiment [17].

For the origin of these results see PubChem BioAssay.
